The values below come from PubChem BioAssay (NCATS).

Results filed as inconclusive are left out. Where a call stands in place of a potency, no number is given. Active and inactive are the calls of the source. Calls follow the shape of the full dose curve.

The assay in a line: Cytotoxicity counterscreen for inhibitors of SARS-CoV-2 cell entry (AID 1645845). Also: nearly all actives have a fitted effect of over 50% in size. The conditions noted are these: cell viability (SARS-CoV-2 entry assay cells); series mostly up to 57.1 µM; activity change, negative = cytotoxicity: at the top concentration. Put shortly:
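Expi293F/hACE2 cells seeded overnight; cpd pin-transferred in DMSO, 1 h preincubation, + media, 48 h 37 C 5% CO2; ATPLite 1step luminescence; normalized to cells and no cells.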
Background: Counterscreens check selectivity or assay interference.
Consider `NC(=O)NC1N=C([O][Al])NC1=O` (centres undefined), for which the call was inactive.
In the case of `CCOC(=O)C1=C[C@@H](OC(CC)CC)[C@H](NC(C)=O)[C@@H](N)C1`, the Potency entry is “inactive”.
For the molecule `CCN1CCCC1CNC(=O)c1cc(S(=O)(=O)CC)c(N)cc1OC` (centres undefined), the Potency result was “inactive”.
With `CC(=O)OC(C)C[N+](C)(C)C` (centres undefined), the “activity change, negative = cytotoxicity” value was 0.613% (inactive).
Turning to `OC[C@H]1O[C@H](O[C@]2(CCl)O[C@H](CCl)[C@@H](O)[C@@H]2O)[C@H](O)[C@@H](O)[C@H]1Cl`, the molecule was called inactive.
With `CCC[C@@H]1C[C@@H](C(=O)N[C@@H]([C@H]2O[C@H](SC)[C@H](O)[C@@H](O)[C@H]2O)[C@H](C)Cl)N(C)C1`, the “activity change, negative = cytotoxicity” value is 2.75% (inactive).
The same measure, in the same setting: the value for `Cc1cccc(C)c1OCC(=O)N[C@@H](Cc1ccccc1)[C@@H](O)C[C@H](Cc1ccccc1)NC(=O)[C@H](C(C)C)N1CCCNC1=O` was -4.69% (inactive).
As for `CCOCCn1c(C2CCN(CCc3ccc(C(C)(C)C(=O)O)cc3)CC2)nc2ccccc21`, the result was inactive.
In the case of `CC(CSC(=O)c1ccccc1)C(=O)N1C[C@@H](Sc2ccccc2)C[C@H]1C(=O)O` (some centres undefined), the “activity change, negative = cytotoxicity” value is 1.86% [at 27.1 µM] (inactive).
On the same count and under the same terms, the figure for `CCCC(=O)O[C@]1(C(=O)CO)CC[C@H]2[C@@H]3CCC4=CC(=O)CC[C@]4(C)[C@H]3[C@@H](O)C[C@@]21C` is 0.897% (inactive).
With `CC1(C)O[C@@H]2C[C@H]3[C@@H]4CCC5=CC(=O)C=C[C@]5(C)[C@@H]4[C@@H](O)C[C@]3(C)[C@]2(C(=O)CO)O1`, the outcome was inactive.
Turning to `C#C[C@]1(O)CC[C@H]2[C@@H]3CCC4=CC(=O)CC[C@@H]4[C@H]3CC[C@@]21CC`, the “activity change, negative = cytotoxicity” value was -16.2% (inactive).
The same measure, in the same setting: the figure for `NCCCNCCSP(=O)(O)O` is -16.9% [at 11.3 µM] (inactive).
Turning to `Cc1c(C(=O)O)c(O)cc2c1C(=O)c1c(O)c([C@@H]3O[C@H](CO)[C@@H](O)[C@H](O)[C@H]3O)c(O)c(O)c1C2=O`, the result was inactive.
